In PubChem BioAssay (NCI):
Compounds without any hit were thinned out: in the full panel of roughly 79,000, 15% have a hit. The source made the active and inactive calls. No stated cut-off is given here; in the data, active means growth inhibition above about 70%; inactive means the rest.

Assays:
[1] = NCI Yeast Anticancer Drug Screen. Data for the rad52 strain (AID 147);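 further: 0% = growth of vehicle-treated control cultures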; details: S. cerevisiae rad52 mutant growth inhibition, active compounds read high
Method in brief: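 Compounds are applied to a genetically defined yeast strain lacking normal DNA damage repair, and inhibition of growth is expressed relative to cultures given vehicle only.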

[2] = NCI Yeast Anticancer Drug Screen. Data for the rad50EPP+ strain (AID 151);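 further: 0% = growth of vehicle-treated control cultures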; details: S. cerevisiae rad50 mutant strain, active compounds read high
Method in brief: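 Compounds were applied to the rad50EPP+ yeast strain, which bears a defined DNA repair alteration, and growth inhibition was determined relative to vehicle-treated cultures.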

[3] = NCI Yeast Anticancer Drug Screen. Data for the mgt1 strain (AID 153); details: S. cerevisiae mgt1 mutant growth inhibition, active compounds read high
Method in brief: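 Strain: mgt1 yeast, one of a set carrying defined DNA damage repair or cell cycle control alterations. Compound-treated growth compared with vehicle.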

[4] = NCI Yeast Anticancer Drug Screen. Data for the rad50 strain (AID 155);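 further: 0% = growth of vehicle-only cultures of the same strain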; details: S. cerevisiae rad50 strain growth inhibition, active compounds read high
Method in brief: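 Inhibition values express reduced yeast growth in compound-treated cultures relative to vehicle-treated controls.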

[5] = NCI Yeast Anticancer Drug Screen. Data for the mec2-1 strain (AID 157); details: S. cerevisiae mec2-1 strain, active compounds read high
Method in brief: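 Strain: mec2-1 (DNA repair/cell cycle alteration). Compound exposure, then growth measured; inhibition expressed relative to vehicle.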

[6] = NCI Yeast Anticancer Drug Screen. Data for the rad14 strain (AID 159);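 further: 0% = growth of vehicle-treated control cultures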; details: S. cerevisiae rad14 strain growth inhibition, active compounds read high
Method in brief: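 A mutant yeast strain defective in DNA damage repair is treated with compound; inhibition of its growth is scored against untreated, vehicle-exposed cultures.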

[7] = NCI Yeast Anticancer Drug Screen. Data for the sgs1 mgt1 strain (AID 161);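 further: 0% = growth of cultures given vehicle only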; details: S. cerevisiae sgs1 mgt1 strain, active compounds read high
Method in brief: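 Read-out: growth inhibition vs vehicle controls. Cells: mutant yeast strain deficient in DNA damage repair.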

[8] = NCI Yeast Anticancer Drug Screen. Data for the CLN2oe strain (AID 163);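 further: 0% = growth of vehicle-only control cultures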; details: S. cerevisiae CLN2oe strain, active compounds read high
Method in brief: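 Growth of a genetically modified yeast strain is measured after compound exposure and compared with cultures given vehicle alone.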

[9] = NCI Yeast Anticancer Drug Screen. Data for the cln2 rad14 strain (AID 165);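 further: 0% = growth equal to vehicle treated cultures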; details: S. cerevisiae cln2 rad14 strain, active compounds read high
Method in brief: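 Compounds are applied to the cln2 rad14 yeast strain, and growth is then compared with that of vehicle-treated cultures to give inhibition.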

[10] = NCI Yeast Anticancer Drug Screen. Data for the bub3 strain (AID 167); details: S. cerevisiae bub3 mutant strain, active compounds read high
Method in brief: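 Steps: expose the mutant yeast strain to compound; grow alongside vehicle-treated cultures; measure growth; express inhibition against the vehicle cultures.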

[11] = NCI Yeast Anticancer Drug Screen. Data for the wt2 strain (AID 169);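 further: 0% = growth of vehicle-treated yeast cultures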; details: S. cerevisiae wt2 strain growth inhibition, active compounds read high
Method in brief: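 This strain belongs to a panel of yeast strains with defined genetic alterations in DNA damage repair or cell cycle control. Compounds are applied, and growth inhibition is measured against vehicle-treated cultures.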

[12] = NCI Yeast Anticancer Drug Screen. Data for the mlh1 strain (AID 171);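 further: 0% = growth of vehicle-treated control cultures of the same strain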; details: S. cerevisiae mlh1 strain growth inhibition, active compounds read high
Method in brief: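 Growth of the mutant yeast strain after compound exposure, expressed as inhibition relative to vehicle-only controls.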

[13] = NCI Yeast Anticancer Drug Screen. Data for the sgs1 strain (AID 173);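 further: 0% = growth of vehicle-only control cultures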; details: S. cerevisiae sgs1 mutant, active compounds read high
Method in brief: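 Growth of a yeast strain bearing a defined genetic alteration is measured after compound treatment. Inhibition is expressed relative to vehicle-only controls.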

[14] = NCI Yeast Anticancer Drug Screen. Data for the mlh1 rad18 strain (AID 175); details: S. cerevisiae mlh1 rad18 strain growth inhibition, active compounds read high
Method in brief: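 Read-out is yeast growth inhibition, calculated against vehicle-only controls. The compound was applied to a strain engineered with DNA damage repair alterations.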

[15] = NCI Yeast Anticancer Drug Screen. Data for the rad18 strain (AID 177); details: S. cerevisiae rad18 mutant growth inhibition, active compounds read high
Method in brief: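 Growth of the mutant yeast strain after compound exposure, normalised to vehicle-only cultures.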

[16] = NCI Yeast Anticancer Drug Screen. Data for the wt1 strain (AID 149);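 further: 0% = growth of vehicle-treated wt1 cultures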; details: S. cerevisiae wt1 strain (SPY 50644) growth inhibition, active compounds read high
Method in brief: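 Compounds are added to wt1 yeast cultures. Growth is then measured. Inhibition is expressed relative to vehicle-treated controls.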

[17] = at 5.0 µM (retest, dose inferred, filed as 0.5)
[18] = at 50.0 µM (retest, dose inferred, filed as 5.0)

Measured: growth inhibition

CC1=C2C(=C[C@@](C)(CO)[C@@H]2O)C(=O)[C@](C)(O)C12CC2
inactive: [1]; at 1.2 µM 2% | [1]; at 3.7 µM 9% | [1]; at 11.0 µM 21% | [1]; at 33.0 µM 42% | [2]; at 1.2 µM -3% | [2]; at 3.7 µM -1% | [2]; at 11.0 µM 1% | [2]; at 33.0 µM -2% | [2]; at 100.0 µM 1% | [3]; at 1.2 µM -3% | [3]; at 3.7 µM -1% | [3]; at 11.0 µM 0% | [3]; at 33.0 µM 2% | [3]; at 100.0 µM 0% | [4]; at 1.2 µM 2% | [4]; at 3.7 µM 2% | [4]; at 11.0 µM 11% | [4]; at 33.0 µM 31% | [4]; at 50.0 µM 33.8% | [5]; at 1.2 µM 0% | [5]; at 3.7 µM 0% | [5]; at 11.0 µM 1% | [5]; at 33.0 µM 13% | [5]; at 50.0 µM 22.9% | [5]; at 100.0 µM 48% | [6]; at 1.2 µM 1% | [6]; at 3.7 µM -1% | [6]; at 11.0 µM 4% | [6]; at 33.0 µM 13% | [6]; at 100.0 µM 41% | [7]; at 50.0 µM 44% | [8]; at 1.2 µM -5% | [8]; at 3.7 µM -8% | [8]; at 11.0 µM -10% | [8]; at 33.0 µM -13% | [8]; at 100.0 µM -5% | [9]; at 50.0 µM 22.6% | [10]; at 1.2 µM -4% | [10]; at 3.7 µM -5% | [10]; at 11.0 µM -7% | [10]; at 33.0 µM -10% | [10]; at 50.0 µM -41% | [10]; at 100.0 µM -12% | [11]; at 1.2 µM -2% | [11]; at 3.7 µM 0% | [11]; at 11.0 µM 0% | [11]; at 33.0 µM 0% | [11]; at 100.0 µM 1% | [12]; at 1.2 µM 0% | [12]; at 3.7 µM 1% | [12]; at 11.0 µM 2% | [12]; at 33.0 µM 3% | [12]; at 100.0 µM 7% | [13]; at 1.2 µM 3% | [13]; at 3.7 µM 10% | [13]; at 11.0 µM 24% | [13]; at 33.0 µM 50% | [14]; at 50.0 µM 11.7% | [15]; at 1.2 µM 37%
active: [1]; at 100.0 µM 74% | [4]; at 100.0 µM 70% | [13]; at 100.0 µM 73% | [15]; at 3.7 µM 74% | [15]; at 11.0 µM 90% | [15]; at 33.0 µM 93% | [15]; at 100.0 µM 95%

CCN(CCCl)c1cc(CN(C)C)cc(NC(=O)c2ccc(C(=O)Nc3cc(CN(C)C)cc(N(CC)CCCl)c3)cc2)c1
active: [3]; at 100.0 µM 89% | [4]; [18] 93% | [4]; at 50.0 µM 73.5% | [4]; at 100.0 µM 96% | [5]; [18] 95% | [5]; at 100.0 µM 90% | [6]; at 100.0 µM 96% | [7]; [18] 97% | [10]; [18] 97% | [10]; at 100.0 µM 75% | [11]; at 100.0 µM 89% | [13]; at 100.0 µM 94% | [14]; [17] 71% | [14]; [18] 98% | [14]; at 50.0 µM 91.7% | [15]; at 11.0 µM 85% | [15]; at 33.0 µM 90% | [15]; at 100.0 µM 97%
inactive: [16]; at 1.2 µM 9% | [16]; at 3.7 µM 20% | [16]; at 11.0 µM 9% | [16]; at 33.0 µM 8% | [16]; at 100.0 µM 40% | [2]; at 1.2 µM 17% | [2]; at 3.7 µM 32% | [2]; at 11.0 µM 9% | [2]; at 33.0 µM 19% | [2]; at 100.0 µM 35% | [3]; at 1.2 µM 5% | [3]; at 3.7 µM 3% | [3]; at 11.0 µM -6% | [3]; at 33.0 µM 10% | [4]; at 1.2 µM 3% | [4]; at 3.7 µM 11% | [4]; [17] 36% | [4]; at 11.0 µM 4% | [4]; at 33.0 µM 58% | [5]; at 1.2 µM -8% | [5]; at 3.7 µM 1% | [5]; [17] 26% | [5]; at 11.0 µM -9% | [5]; at 33.0 µM 8% | [5]; at 50.0 µM 37.5% | [6]; at 1.2 µM -11% | [6]; at 3.7 µM -13% | [6]; at 11.0 µM -6% | [6]; at 33.0 µM 56% | [7]; [17] 39% | [7]; at 50.0 µM 65.2% | [8]; at 1.2 µM 15% | [8]; at 3.7 µM 14% | [8]; at 11.0 µM 17% | [8]; at 33.0 µM 27% | [8]; at 100.0 µM 47% | [9]; [17] 6% | [9]; [18] 58% | [9]; at 50.0 µM 35% | [10]; at 1.2 µM -30% | [10]; at 3.7 µM -28% | [10]; [17] 32% | [10]; at 11.0 µM -14% | [10]; at 33.0 µM -22% | [10]; at 50.0 µM -8.9% | [11]; at 1.2 µM -12% | [11]; at 3.7 µM -19% | [11]; at 11.0 µM -16% | [11]; at 33.0 µM 3% | [13]; at 1.2 µM 5% | [13]; at 3.7 µM 3% | [13]; at 11.0 µM 7% | [13]; at 33.0 µM 65% | [15]; at 1.2 µM 3% | [15]; at 3.7 µM 57%

Nc1nc(-c2ccccc2)c(-c2ccccc2)[se]1
active: [7]; at 50.0 µM 86.2%
inactive: [1]; at 1.2 µM 3% | [1]; at 3.7 µM 3% | [1]; at 11.0 µM 0% | [1]; at 33.0 µM 12% | [1]; at 100.0 µM 28% | [2]; at 1.2 µM -1% | [2]; at 3.7 µM 7% | [2]; at 11.0 µM 9% | [2]; at 33.0 µM 18% | [2]; at 100.0 µM 25% | [3]; at 1.2 µM -3% | [3]; at 3.7 µM 1% | [3]; at 11.0 µM 0% | [3]; at 33.0 µM 2% | [3]; at 100.0 µM 12% | [4]; at 1.2 µM 7% | [4]; at 3.7 µM 4% | [4]; [17] 7% | [4]; at 11.0 µM 5% | [4]; at 33.0 µM 16% | [4]; [18] 10% | [4]; at 50.0 µM 51.1% | [4]; at 100.0 µM 32% | [5]; at 1.2 µM -1% | [5]; at 3.7 µM 1% | [5]; [17] 11% | [5]; at 11.0 µM 0% | [5]; at 33.0 µM 3% | [5]; [18] 10% | [5]; at 50.0 µM 22.9% | [5]; at 100.0 µM 7% | [6]; at 1.2 µM 5% | [6]; at 3.7 µM 3% | [6]; at 11.0 µM 4% | [6]; at 33.0 µM 13% | [6]; at 100.0 µM 28% | [7]; [17] 10% | [7]; [18] 23% | [8]; at 1.2 µM 3% | [8]; at 3.7 µM -1% | [8]; at 11.0 µM 3% | [8]; at 33.0 µM 8% | [8]; at 100.0 µM 15% | [9]; [17] 11% | [9]; [18] 2% | [9]; at 50.0 µM -11.8% | [10]; at 1.2 µM -2% | [10]; at 3.7 µM -2% | [10]; [17] 3% | [10]; at 11.0 µM -3% | [10]; at 33.0 µM 3% | [10]; [18] 1% | [10]; at 50.0 µM 41.3% | [10]; at 100.0 µM 5% | [11]; at 1.2 µM -10% | [11]; at 3.7 µM -9% | [11]; at 11.0 µM -14% | [11]; at 33.0 µM -9% | [11]; at 100.0 µM -10%
